According to PubChem BioAssay (Tox21):
Values joined by “and” are separate entries in the source; they are usually repeats but may differ in a detail not shown here. Equal values may be shown once. Inconclusive results are not listed. Where a structure was tested more than once in an assay, its records may differ in their call. Active and inactive are the calls of the source. Calls follow the shape of the dose curve; as a rule, active = well fitted curve in the direction sought with a large enough effect in the repeat runs; inconclusive = weak or mixed curves; inactive = no such curve, though single readings can be large; an effect the other way counts as inactive or inconclusive.

What was measured:
[1] = A CellTox Green Cytotoxicity Assay to monitor cytotoxicity in HEK293 cells - 40 hour (AID 1224871); also: nearly all actives have a fitted effect of over 45% in size
Method in brief: (§1)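 Fluorescence from a DNA-binding dye excluded by viable cells was measured repeatedly in the same HEK293 wells (600 cells/well) during continuous compound exposure at 37 C. Each assay gives one read point: 0, 8, 16, 24, 32 or 40 h.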

[2] = qHTS RealTime-Glo MT Cell Viability Assay in HEK293 cells - 16 hour (AID 1224872); also: nearly all actives have a fitted effect of over 50% in size; also: potency is read from the fitted curve at half-maximal effect
Method in brief: (§2)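 Viability tracked continuously by luminescence as live cells reduce a prosubstrate for NanoLuc; HEK293 cells preincubated 5 h, compound-treated at 37 C, and read at 0, 8, 16, 24, 32 and 40 h.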

[3] = qHTS RealTime-Glo MT Cell Viability Assay in HepG2 cells - 8 hour (AID 1224873); also: nearly all actives have a fitted effect of over 55% in size
Method in brief: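 HepG2 cells mixed with RealTime-Glo MT reagents (NanoLuc plus cell-permeant prosubstrate) were seeded at 600 cells/well, incubated 5 h at 37 C/5% CO2, then pinned with compounds in DMSO; nonlytic luminescence tracked viability during 40 h treatment.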

[4] = qHTS RealTime-Glo MT Cell Viability Assay in HEK293 cells - 40 hour (AID 1224874); settings: RealTime-Glo luminescence; max response: stronger effect = lower value; also: nearly all actives have a fitted effect of over 50% in size; also: potency is read from the fitted curve at half-maximal effect
Method in brief: (§3)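 Luminescence, which tracks viable cell number through reduction of the prosubstrate to a NanoLuc substrate, was read over continuous 37 C culture. Cells (600/well) were premixed with reagent and rested 5 h before 23 nL of compound in DMSO was pinned.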

[5] = A CellTox Green Cytotoxicity Assay to monitor cytotoxicity in HEK293 cells - 24 hour (AID 1224875); also: series mostly up to about 77 µM; nearly all actives have a fitted effect of over 45% in size
Method in brief: as §1

[6] = A CellTox Green Cytotoxicity Assay to monitor cytotoxicity in HepG2 cells - 16 hour (AID 1224876); also: nearly all actives have a fitted effect of over 45% in size
Method in brief: (§4)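 Real-time cytotoxicity: fluorescence of a cell-impermeant cyanine dye binding DNA of dead HepG2 cells, measured repeatedly (0–40 h) during compound exposure at 37 C. Cells seeded 600/well with reagent, dosed after 5 h.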

[7] = qHTS RealTime-Glo MT Cell Viability Assay in HepG2 cells - 32 hour (AID 1224877); also: nearly all actives have a fitted effect of over 55% in size
Method in brief: (§5)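 Viability was tracked continuously by NanoLuc luminescence from prosubstrate reduced by living HepG2 cells, at successive time points over 40 h of compound exposure. Cells with reagent were preincubated 5 h at 37 °C before compound addition.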

[8] = A CellTox Green Cytotoxicity Assay to monitor cytotoxicity in HepG2 cells - 24 hour (AID 1224878); also: nearly all actives have a fitted effect of over 45% in size
Method in brief: as §4

[9] = A CellTox Green Cytotoxicity Assay to monitor cytotoxicity in HepG2 cells - 40 hour (AID 1224879); also: nearly all actives have a fitted effect of over 40% in size
Method in brief: as §4

[10] = qHTS RealTime-Glo MT Cell Viability Assay in HEK293 cells - 0 hour (AID 1224880)
Method in brief: as §3

[11] = A CellTox Green Cytotoxicity Assay to monitor cytotoxicity in HEK293 cells - 32 hour (AID 1224881); also: nearly all actives have a fitted effect of over 40% in size
Method in brief: as §1

[12] = A CellTox Green Cytotoxicity Assay to monitor cytotoxicity in HepG2 cells - 0 hour (AID 1224882); also: nearly all actives have a fitted effect of over 35% in size
Method in brief: as §4

[13] = A CellTox Green Cytotoxicity Assay to monitor cytotoxicity in HepG2 cells - 32 hour (AID 1224883); also: nearly all actives have a fitted effect of over 50% in size
Method in brief: as §4

[14] = A CellTox Green Cytotoxicity Assay to monitor cytotoxicity in HEK293 cells - 8 hour (AID 1224884); also: nearly all actives have a fitted effect of over 35% in size
Method in brief: as §1

[15] = qHTS RealTime-Glo MT Cell Viability Assay in HepG2 cells - 16 hour (AID 1224885); also: nearly all actives have a fitted effect of over 50% in size
Method in brief: as §5

[16] = qHTS RealTime-Glo MT Cell Viability Assay in HEK293 cells - 24 hour (AID 1224886); also: nearly all actives have a fitted effect of over 50% in size; also: potency is read from the fitted curve at half-maximal effect
Method in brief: as §2

[17] = A CellTox Green Cytotoxicity Assay to monitor cytotoxicity in HEK293 cells - 16 hour (AID 1224888); also: nearly all actives have a fitted effect of over 35% in size
Method in brief: as §1

[18] = qHTS RealTime-Glo MT Cell Viability Assay in HepG2 cells - 0 hour (AID 1224889); also: nearly all actives have a fitted effect of over 50% in size; also: potency is read from the fitted curve at half-maximal effect
Method in brief: as §5

[19] = A CellTox Green Cytotoxicity Assay to monitor cytotoxicity in HepG2 cells - 8 hour (AID 1224890); also: nearly all actives have a fitted effect of over 45% in size
Method in brief: as §4

[20] = qHTS RealTime-Glo MT Cell Viability Assay in HEK293 cells - 8 hour (AID 1224887)
Method in brief: as §3
% is scaled to controls: 0 for no effect and ±100 for the full control effect.

O=C(O)C1=NN(c2ccc(S(=O)(=O)O)cc2)C(=O)C1
inactive: Potency [1] | Potency [2] | Potency [3] | max response [4] 6.57% and 2.54% | Potency [5] | Potency [6] | Potency [7] | Potency [8] | Potency [9] | Potency [10] | Potency [11] | Potency [12] | Potency [13] | Potency [14] | Potency [15] | Potency [16] | Potency [17] | Potency [18] | Potency [19]

CC/C=C(\C(=O)N[C@@H]1C(=O)N2C(C(=O)OCOC(=O)C(C)(C)C)=C(COC(N)=O)CS[C@H]12)c1csc(N)n1
inactive: Potency [1] | Potency [2] | Potency [3] | max response [4] 11.8% and 8.9% | Potency [5] | Potency [6] | Potency [7] | Potency [8] | Potency [9] | Potency [10] | Potency [11] | Potency [12] | Potency [13] | Potency [14] | Potency [15] | Potency [16] | Potency [20] | Potency [17] | Potency [18] | Potency [19]

COc1ccc(N)c(OC)c1
inactive: Potency [1] | Potency [2] | Potency [3] | max response [4] -8.13% and -8.26% | Potency [5] | Potency [6] | Potency [7] | Potency [8] | Potency [9] | Potency [10] | Potency [11] | Potency [12] | Potency [13] | Potency [14] | Potency [15] | Potency [16] | Potency [17] | Potency [18] | Potency [19]

NC(N)=S
inactive: Potency [1] | Potency [2] | Potency [3] | max response [4] 2.78% and 0.322% | Potency [5] | Potency [6] | Potency [7] | Potency [8] | Potency [9] | Potency [10] | Potency [11] | Potency [12] | Potency [13] | Potency [14] | Potency [15] | Potency [16] | Potency [17] | Potency [18] | Potency [19]

CC(=O)CC(=O)N(C)C
inactive: Potency [1] | Potency [2] | Potency [3] | max response [4] 0.701% and 6.53% | Potency [5] | Potency [6] | Potency [7] | Potency [8] | Potency [9] | Potency [10] | Potency [11] | Potency [12] | Potency [13] | Potency [14] | Potency [15] | Potency [16] | Potency [20] | Potency [17] | Potency [18] | Potency [19]

CC(O)CNCC(C)O (centres undefined)
inactive: Potency [1] | Potency [2] | Potency [3] | max response [4] 3.16% | Potency [5] | Potency [6] | Potency [7] | Potency [8] | Potency [9] | Potency [10] | Potency [11] | Potency [12] | Potency [13] | Potency [14] | Potency [15] | Potency [16] | Potency [17] | Potency [18] | Potency [19]

O=c1n(CCCN2CCN(c3cccc(Cl)c3)CC2)nc2ccccn12
active: Potency [2] 12.3 µM and 9.52 µM | Potency [4] 13.8 µM and 9.52 µM | Potency [16] 13.8 µM and 16.9 µM
49 µM (active) and inactive: Potency [18]
inactive: Potency [1] | Potency [3] | Potency [5] | Potency [6] | Potency [7] | Potency [8] | Potency [9] | Potency [10] | Potency [11] | Potency [12] | Potency [13] | Potency [14] | Potency [15] | Potency [17] | Potency [19]

C[Si](C)(C)N[Si](C)(C)C
inactive: Potency [1] | Potency [2] | Potency [3] | max response [4] 2.88% and 0.469% | Potency [5] | Potency [6] | Potency [7] | Potency [8] | Potency [9] | Potency [10] | Potency [11] | Potency [12] | Potency [13] | Potency [14] | Potency [15] | Potency [16] | Potency [20] | Potency [17] | Potency [18] | Potency [19]

Cc1ncc(CO)c(CO)c1O
inactive: Potency [1] | Potency [2] | Potency [3] | max response [4] 6.27% and -1.31% and 5.41% | Potency [5] | Potency [6] | Potency [7] | Potency [8] | Potency [9] | Potency [10] | Potency [11] | Potency [12] | Potency [13] | Potency [14] | Potency [15] | Potency [16] | Potency [20] | Potency [17] | Potency [18] | Potency [19]

CCCCCCCCO
inactive: Potency [1] | Potency [2] | Potency [3] | max response [4] 2.5% and 9.18% | Potency [5] | Potency [6] | Potency [7] | Potency [8] | Potency [9] | Potency [10] | Potency [11] | Potency [12] | Potency [13] | Potency [14] | Potency [15] | Potency [16] | Potency [20] | Potency [17] | Potency [18] | Potency [19]

C=CC(C)(C)C
inactive: Potency [1] | Potency [2] | Potency [3] | max response [4] 1.9% and -10.6% | Potency [5] | Potency [6] | Potency [7] | Potency [8] | Potency [9] | Potency [10] | Potency [11] | Potency [12] | Potency [13] | Potency [14] | Potency [15] | Potency [16] | Potency [17] | Potency [18] | Potency [19]

CCCCCCCCCCCC(=O)N(C)CC(=O)O
inactive: cytotoxicity increase [1] 3.46% [at 6.97 µM] | Potency [2] | Potency [3] | max response [4] 1.1% and -15.4% | Potency [5] | Potency [6] | Potency [7] | Potency [8] | cytotoxicity increase [9] 1.38% [at 6.97 µM] | Potency [10] | cytotoxicity increase [11] 0.815% [at 6.97 µM] | Potency [12] | cytotoxicity increase [13] 2.96% [at 6.97 µM] | Potency [14] | Potency [15] | Potency [16] | Potency [20] | Potency [17] | Potency [18] | Potency [19]

O=C1OC(=O)c2c(Cl)c(Cl)c(Cl)c(Cl)c21
inactive: Potency [1] | Potency [2] | Potency [3] | max response [4] 1.44% | Potency [5] | Potency [6] | Potency [7] | Potency [8] | Potency [9] | Potency [10] | Potency [11] | Potency [12] | Potency [13] | Potency [14] | Potency [15] | Potency [16] | Potency [20] | Potency [17] | Potency [18] | Potency [19]
